# In publication PMC7862700, “An all-to-all approach to the identification of sequence-specific readers for epigenetic DNA modifications on cytosine”:
# Columns and labels:
# Assay in all cases: DAPPL (digital affinity profiling via proximity ligation, sequencing); 10 mM Tris-HCl pH 7.5, 50 mM NaCl, 1 mM DTT, 4% glycerol, room temperature, 30 min; GST-TFs on glutathione beads, 16-mer random dsDNA library, 0.1% formaldehyde crosslink after washing; high values mean tight binding
# [1] = target: T1, FLI1 (Homo sapiens, UniProt Q01543 1-452); settings: protein: recombinant; tags: N-terminal GST; dsDNA, one strand shown
# T1 sequence: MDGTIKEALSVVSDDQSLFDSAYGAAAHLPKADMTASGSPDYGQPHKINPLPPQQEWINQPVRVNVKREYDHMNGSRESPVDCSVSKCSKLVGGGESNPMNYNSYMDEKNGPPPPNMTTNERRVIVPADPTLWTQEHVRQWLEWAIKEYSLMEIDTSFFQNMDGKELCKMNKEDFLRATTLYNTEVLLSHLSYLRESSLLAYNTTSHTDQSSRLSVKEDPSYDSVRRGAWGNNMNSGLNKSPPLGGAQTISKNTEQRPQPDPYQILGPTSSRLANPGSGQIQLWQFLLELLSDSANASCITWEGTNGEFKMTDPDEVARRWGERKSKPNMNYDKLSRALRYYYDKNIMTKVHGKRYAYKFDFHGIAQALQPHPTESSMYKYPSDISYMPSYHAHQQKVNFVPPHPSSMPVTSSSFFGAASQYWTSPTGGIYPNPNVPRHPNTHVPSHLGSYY
# Summary of the method: (§1)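 In yeast, human transcription factors were expressed with a GST fusion, then pulled down on glutathione beads and given DNA barcodes. Pooled with a tag-only sample, they were exposed to 200 nmole of a 16-mer random double-stranded DNA library (Tris/NaCl/DTT/glycerol buffer, room temperature, 30 min), washed, crosslinked with 0.1% formaldehyde, proximity-ligated using BsaI/T4 ligase for 1 h at 37 °C, PCR-amplified and read on an Illumina NextSeq500. Each hexamer's frequency of reads for a factor, divided by the matching frequency for the tag-only sample, gives the binding signal.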
# [2] = target: T2, ELK1 (Homo sapiens, UniProt P19419 1-428); settings: protein: recombinant; tags: N-terminal GST; dsDNA, one strand shown
# T2 sequence: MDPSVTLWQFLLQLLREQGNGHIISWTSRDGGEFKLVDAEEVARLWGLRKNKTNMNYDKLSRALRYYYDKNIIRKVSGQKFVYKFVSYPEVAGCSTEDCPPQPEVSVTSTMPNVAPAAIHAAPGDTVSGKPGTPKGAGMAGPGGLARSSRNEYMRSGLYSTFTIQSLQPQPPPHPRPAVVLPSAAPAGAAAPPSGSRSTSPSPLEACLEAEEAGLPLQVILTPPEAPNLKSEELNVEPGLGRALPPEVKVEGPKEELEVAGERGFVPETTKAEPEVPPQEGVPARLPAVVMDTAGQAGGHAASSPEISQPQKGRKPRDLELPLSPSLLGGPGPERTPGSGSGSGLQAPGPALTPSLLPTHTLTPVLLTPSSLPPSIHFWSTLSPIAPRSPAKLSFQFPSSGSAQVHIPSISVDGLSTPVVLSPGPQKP
# Summary of the method: as §1
# [3] = target: T3, GABPA (Homo sapiens, UniProt Q06546 1-454); settings: protein: recombinant; tags: N-terminal GST; dsDNA, one strand shown
# T3 sequence: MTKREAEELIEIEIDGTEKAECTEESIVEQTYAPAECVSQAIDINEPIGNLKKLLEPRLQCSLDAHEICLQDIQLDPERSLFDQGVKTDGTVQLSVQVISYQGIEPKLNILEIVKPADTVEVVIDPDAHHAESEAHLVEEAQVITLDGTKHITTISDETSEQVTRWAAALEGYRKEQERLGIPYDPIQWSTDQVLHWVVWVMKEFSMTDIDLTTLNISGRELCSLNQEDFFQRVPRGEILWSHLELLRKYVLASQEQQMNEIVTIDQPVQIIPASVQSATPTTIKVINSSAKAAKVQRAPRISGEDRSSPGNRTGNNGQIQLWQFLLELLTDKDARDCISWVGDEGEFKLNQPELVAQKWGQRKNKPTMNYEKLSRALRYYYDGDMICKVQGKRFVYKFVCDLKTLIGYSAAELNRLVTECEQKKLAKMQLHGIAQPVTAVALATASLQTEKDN
# Summary of the method: as §1
# [4] = target: T4, ERG (Homo sapiens, UniProt P11308 1-479); settings: protein: recombinant; tags: N-terminal GST; dsDNA, one strand shown
# T4 sequence: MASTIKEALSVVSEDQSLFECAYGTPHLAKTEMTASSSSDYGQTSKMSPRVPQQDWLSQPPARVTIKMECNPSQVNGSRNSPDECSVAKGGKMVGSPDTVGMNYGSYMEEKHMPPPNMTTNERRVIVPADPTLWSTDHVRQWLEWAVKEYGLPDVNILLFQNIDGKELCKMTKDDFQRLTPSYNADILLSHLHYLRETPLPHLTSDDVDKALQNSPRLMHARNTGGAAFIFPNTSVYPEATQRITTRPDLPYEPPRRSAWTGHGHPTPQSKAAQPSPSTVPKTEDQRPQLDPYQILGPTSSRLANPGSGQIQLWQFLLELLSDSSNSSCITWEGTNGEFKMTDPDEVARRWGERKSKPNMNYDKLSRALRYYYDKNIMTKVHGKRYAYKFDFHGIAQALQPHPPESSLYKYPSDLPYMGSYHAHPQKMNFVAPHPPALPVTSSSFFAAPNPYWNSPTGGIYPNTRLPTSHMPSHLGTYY
# Summary of the method: as §1
# [5] = target: ELF1 (Homo sapiens, UniProt P32519 1-619); settings: protein: recombinant; tags: N-terminal GST; dsDNA, one strand shown
# ELF1, sequence (P32519 whole entry): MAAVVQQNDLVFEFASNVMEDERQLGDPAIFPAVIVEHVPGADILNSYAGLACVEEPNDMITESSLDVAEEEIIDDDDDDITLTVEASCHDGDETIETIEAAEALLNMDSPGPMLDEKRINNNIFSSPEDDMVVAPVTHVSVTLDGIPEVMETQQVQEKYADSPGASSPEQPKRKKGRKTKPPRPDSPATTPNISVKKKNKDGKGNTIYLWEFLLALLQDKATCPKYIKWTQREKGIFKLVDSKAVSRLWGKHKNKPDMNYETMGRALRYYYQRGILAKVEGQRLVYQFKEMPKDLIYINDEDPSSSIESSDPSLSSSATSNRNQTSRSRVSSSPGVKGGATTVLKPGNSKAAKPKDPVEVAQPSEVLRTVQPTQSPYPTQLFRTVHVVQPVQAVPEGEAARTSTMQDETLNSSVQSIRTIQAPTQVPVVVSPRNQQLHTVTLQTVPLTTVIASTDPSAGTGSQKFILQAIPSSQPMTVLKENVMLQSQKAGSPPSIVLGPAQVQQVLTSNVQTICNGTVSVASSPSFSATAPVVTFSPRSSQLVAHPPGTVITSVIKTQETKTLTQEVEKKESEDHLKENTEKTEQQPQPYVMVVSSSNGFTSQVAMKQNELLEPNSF
# Summary of the method: as §1
# [6] = target: T5, EHF (Homo sapiens, UniProt Q9NZC4 1-300); settings: protein: recombinant; tags: N-terminal GST; dsDNA, one strand shown
# T5 sequence: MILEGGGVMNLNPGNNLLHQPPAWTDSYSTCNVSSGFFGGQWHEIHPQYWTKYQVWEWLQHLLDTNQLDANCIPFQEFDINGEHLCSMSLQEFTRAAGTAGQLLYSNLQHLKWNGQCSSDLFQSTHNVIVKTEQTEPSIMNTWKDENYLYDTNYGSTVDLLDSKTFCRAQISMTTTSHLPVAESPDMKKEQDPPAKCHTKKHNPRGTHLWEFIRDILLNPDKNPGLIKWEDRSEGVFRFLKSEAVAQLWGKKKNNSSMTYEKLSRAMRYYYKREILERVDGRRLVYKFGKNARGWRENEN
# Summary of the method: as §1
# [7] = target: SPI1 (Homo sapiens, UniProt P17947 1-270); settings: protein: recombinant; tags: N-terminal GST; dsDNA, one strand shown
# Summary of the method: as §1
# [8] = target: SPIB (Homo sapiens, UniProt Q01892 1-262); settings: protein: recombinant; tags: N-terminal GST; dsDNA, one strand shown
# SPIB, sequence (Q01892 whole entry): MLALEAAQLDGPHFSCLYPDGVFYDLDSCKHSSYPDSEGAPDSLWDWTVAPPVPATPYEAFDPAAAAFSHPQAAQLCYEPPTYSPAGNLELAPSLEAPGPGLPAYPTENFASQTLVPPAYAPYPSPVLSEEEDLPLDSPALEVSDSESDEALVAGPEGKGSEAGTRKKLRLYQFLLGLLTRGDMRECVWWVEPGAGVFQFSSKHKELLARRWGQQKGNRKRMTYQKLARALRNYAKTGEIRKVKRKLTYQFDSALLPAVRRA
# Summary of the method: as §1
# [9] = target: T6, ELK3 (Homo sapiens, UniProt P41970 1-407); settings: protein: recombinant; tags: N-terminal GST; dsDNA, one strand shown
# T6 sequence: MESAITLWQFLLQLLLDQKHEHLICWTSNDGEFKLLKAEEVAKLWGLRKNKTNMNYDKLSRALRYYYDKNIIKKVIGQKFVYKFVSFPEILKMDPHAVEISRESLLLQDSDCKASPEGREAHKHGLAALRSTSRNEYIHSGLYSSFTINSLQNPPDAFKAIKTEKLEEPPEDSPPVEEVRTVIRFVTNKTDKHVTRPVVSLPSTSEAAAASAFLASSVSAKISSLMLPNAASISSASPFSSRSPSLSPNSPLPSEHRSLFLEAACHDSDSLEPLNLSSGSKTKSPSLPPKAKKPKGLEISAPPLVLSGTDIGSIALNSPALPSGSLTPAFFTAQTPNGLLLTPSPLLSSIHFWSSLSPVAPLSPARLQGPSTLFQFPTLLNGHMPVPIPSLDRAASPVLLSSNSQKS
# Summary of the method: as §1
# [10] = target: T7, FEV (Homo sapiens, UniProt Q99581 1-238); settings: protein: recombinant; tags: N-terminal GST; dsDNA, one strand shown
# T7 sequence: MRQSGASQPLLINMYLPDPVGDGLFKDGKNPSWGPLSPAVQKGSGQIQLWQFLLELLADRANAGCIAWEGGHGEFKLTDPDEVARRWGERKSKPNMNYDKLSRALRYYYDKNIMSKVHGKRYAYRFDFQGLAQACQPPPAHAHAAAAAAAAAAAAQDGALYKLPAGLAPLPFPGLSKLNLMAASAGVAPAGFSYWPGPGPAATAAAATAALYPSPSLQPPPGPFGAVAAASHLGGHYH
# Summary of the method: as §1
# [11] = target: ETV5 (Homo sapiens, UniProt P41161 1-510); settings: protein: recombinant; tags: N-terminal GST; dsDNA, one strand shown
# ETV5, sequence (P41161 whole entry): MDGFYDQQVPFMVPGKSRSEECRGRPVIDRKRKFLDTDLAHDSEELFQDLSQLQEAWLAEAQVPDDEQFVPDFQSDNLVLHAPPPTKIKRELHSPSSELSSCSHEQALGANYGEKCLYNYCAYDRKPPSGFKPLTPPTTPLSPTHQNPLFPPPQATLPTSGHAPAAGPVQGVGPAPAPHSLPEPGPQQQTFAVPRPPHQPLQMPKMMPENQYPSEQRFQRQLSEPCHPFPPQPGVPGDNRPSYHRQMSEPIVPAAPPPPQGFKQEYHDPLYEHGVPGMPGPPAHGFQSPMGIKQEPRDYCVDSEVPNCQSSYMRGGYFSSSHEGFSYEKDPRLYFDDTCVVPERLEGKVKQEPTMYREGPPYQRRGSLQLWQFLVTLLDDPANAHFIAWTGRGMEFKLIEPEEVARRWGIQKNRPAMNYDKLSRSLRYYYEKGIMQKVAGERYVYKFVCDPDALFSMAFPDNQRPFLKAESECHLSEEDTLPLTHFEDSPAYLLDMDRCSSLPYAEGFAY
# Summary of the method: as §1
# [12] = target: HSF1 (Homo sapiens, UniProt Q00613 1-529); settings: protein: recombinant; tags: N-terminal GST; chain copies: 3; dsDNA, one strand shown
# HSF1, sequence (Q00613 whole entry): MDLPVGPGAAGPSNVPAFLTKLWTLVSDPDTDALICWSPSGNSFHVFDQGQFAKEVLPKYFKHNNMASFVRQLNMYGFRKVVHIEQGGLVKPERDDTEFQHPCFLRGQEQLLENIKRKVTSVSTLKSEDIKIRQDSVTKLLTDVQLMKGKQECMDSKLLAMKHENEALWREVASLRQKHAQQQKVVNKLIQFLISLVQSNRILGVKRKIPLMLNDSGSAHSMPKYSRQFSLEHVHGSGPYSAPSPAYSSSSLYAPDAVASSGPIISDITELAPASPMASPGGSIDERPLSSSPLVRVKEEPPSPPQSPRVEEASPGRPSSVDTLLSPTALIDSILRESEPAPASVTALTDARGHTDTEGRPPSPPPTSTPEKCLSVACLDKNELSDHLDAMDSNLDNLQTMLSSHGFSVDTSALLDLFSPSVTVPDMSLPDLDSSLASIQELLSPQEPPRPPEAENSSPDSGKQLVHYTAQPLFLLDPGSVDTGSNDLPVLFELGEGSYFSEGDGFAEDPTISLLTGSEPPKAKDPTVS
# Summary of the method: as §1
# [13] = target: T8, SPIC (Homo sapiens, UniProt Q8N5J4 1-248); settings: protein: recombinant; tags: N-terminal GST; dsDNA, one strand shown
# T8 sequence: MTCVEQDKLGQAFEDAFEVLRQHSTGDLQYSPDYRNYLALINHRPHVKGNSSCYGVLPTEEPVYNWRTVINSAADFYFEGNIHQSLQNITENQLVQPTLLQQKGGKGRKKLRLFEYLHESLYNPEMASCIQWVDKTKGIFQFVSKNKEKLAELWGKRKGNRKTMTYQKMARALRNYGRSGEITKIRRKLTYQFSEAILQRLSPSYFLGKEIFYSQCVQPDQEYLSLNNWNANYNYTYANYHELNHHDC
# Summary of the method: as §1
# [14] = target: ELF4 (Homo sapiens, UniProt Q99607 1-663); settings: protein: recombinant; tags: N-terminal GST; dsDNA, one strand shown
# ELF4, sequence (Q99607 whole entry): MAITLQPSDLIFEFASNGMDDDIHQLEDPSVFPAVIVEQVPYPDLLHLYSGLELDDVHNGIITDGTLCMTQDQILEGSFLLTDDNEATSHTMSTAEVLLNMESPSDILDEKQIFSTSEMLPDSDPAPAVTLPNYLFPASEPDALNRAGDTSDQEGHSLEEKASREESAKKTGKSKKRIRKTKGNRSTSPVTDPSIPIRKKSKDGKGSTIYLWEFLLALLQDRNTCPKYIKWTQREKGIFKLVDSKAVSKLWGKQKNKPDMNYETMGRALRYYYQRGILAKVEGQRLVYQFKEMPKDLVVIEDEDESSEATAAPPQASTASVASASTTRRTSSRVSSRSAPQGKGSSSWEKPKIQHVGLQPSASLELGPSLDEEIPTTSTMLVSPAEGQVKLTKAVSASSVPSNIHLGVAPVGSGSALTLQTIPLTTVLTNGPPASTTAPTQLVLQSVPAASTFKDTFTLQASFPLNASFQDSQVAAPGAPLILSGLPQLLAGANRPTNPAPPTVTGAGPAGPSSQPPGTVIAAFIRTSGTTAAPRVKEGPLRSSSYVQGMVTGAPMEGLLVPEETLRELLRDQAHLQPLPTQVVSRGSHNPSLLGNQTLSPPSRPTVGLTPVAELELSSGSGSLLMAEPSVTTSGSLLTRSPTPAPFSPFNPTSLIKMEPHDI
# Summary of the method: as §1
# [15] = target: T9, ELK4 (Homo sapiens, UniProt P28324-2 1-405); settings: protein: recombinant; tags: N-terminal GST; dsDNA, one strand shown
# T9 sequence: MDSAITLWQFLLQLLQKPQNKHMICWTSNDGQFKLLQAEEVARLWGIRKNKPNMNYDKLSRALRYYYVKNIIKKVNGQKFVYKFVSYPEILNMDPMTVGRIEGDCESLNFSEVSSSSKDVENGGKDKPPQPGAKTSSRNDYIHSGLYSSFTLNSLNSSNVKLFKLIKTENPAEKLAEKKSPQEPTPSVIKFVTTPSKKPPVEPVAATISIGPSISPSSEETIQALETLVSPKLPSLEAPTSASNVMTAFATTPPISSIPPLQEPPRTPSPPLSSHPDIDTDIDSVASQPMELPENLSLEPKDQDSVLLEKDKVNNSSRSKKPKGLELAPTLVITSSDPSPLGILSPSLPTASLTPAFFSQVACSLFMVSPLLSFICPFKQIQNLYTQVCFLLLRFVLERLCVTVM
# Summary of the method: as §1
# [16] = target: T10, ETV2 (Homo sapiens, UniProt O00321 1-342); settings: protein: recombinant; tags: N-terminal GST; dsDNA, one strand shown
# T10 sequence: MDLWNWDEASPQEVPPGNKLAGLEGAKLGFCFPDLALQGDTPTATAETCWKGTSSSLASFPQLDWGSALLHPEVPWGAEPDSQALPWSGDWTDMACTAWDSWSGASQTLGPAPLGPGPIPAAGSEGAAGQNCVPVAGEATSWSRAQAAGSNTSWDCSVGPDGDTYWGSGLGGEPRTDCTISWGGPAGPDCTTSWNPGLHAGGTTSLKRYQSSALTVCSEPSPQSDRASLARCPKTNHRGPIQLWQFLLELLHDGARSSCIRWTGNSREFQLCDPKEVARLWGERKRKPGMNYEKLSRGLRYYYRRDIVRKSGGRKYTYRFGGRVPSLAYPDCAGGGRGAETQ
# Summary of the method: as §1
# [17] = target: T11, ELF3 (Homo sapiens, UniProt P78545 1-371); settings: protein: recombinant; tags: N-terminal GST; dsDNA, one strand shown
# T11 sequence: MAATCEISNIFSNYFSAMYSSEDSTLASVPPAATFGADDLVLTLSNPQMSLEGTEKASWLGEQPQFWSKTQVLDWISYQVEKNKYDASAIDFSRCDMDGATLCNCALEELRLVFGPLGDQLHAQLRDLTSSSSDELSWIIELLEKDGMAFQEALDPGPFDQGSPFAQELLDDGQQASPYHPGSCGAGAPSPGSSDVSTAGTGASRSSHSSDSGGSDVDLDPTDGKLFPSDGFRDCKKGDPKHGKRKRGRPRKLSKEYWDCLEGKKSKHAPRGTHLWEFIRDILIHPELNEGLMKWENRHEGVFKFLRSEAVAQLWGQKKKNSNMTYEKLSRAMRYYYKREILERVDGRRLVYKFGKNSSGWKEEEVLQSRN
# Summary of the method: as §1
# [18] = target: CRX (Homo sapiens, UniProt O43186 1-299); settings: protein: recombinant; tags: N-terminal GST; dsDNA, one strand shown
# CRX, sequence (O43186 whole entry): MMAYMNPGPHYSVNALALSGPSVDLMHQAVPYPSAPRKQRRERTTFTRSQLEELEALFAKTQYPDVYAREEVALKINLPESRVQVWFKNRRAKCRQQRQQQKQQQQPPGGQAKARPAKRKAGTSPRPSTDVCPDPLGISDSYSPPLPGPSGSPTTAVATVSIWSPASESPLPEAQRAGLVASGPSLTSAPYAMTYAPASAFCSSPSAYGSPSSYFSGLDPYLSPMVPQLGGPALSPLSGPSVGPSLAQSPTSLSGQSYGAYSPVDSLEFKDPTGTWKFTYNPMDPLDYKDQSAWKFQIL
# Summary of the method: as §1
# [19] = target: ETV1 (Homo sapiens, UniProt P50549 1-477); settings: protein: recombinant; tags: N-terminal GST; dsDNA, one strand shown
# ETV1, sequence (P50549 whole entry): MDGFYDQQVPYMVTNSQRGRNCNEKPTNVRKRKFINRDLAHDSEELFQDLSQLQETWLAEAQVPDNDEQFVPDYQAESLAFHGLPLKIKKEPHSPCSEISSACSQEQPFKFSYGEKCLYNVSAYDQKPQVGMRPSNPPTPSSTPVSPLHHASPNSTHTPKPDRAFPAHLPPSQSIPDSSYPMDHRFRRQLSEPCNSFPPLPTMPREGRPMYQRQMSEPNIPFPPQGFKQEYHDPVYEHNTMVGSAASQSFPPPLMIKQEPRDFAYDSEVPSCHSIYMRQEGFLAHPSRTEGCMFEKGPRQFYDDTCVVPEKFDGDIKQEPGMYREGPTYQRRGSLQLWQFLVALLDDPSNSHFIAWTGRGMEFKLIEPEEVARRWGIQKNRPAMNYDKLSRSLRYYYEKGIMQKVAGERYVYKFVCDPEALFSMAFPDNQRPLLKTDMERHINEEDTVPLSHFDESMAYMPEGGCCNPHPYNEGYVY
# Summary of the method: as §1
sequence,measurement,setting,value
CCGTTC,binding signal,[1],"1.32 fold enrichment (6-mer frequency, TF over GST control)"
same,binding signal,[2],"1.38 fold enrichment (6-mer frequency, TF over GST control)"
same,binding signal,[3],"1.39 fold enrichment (6-mer frequency, TF over GST control)"
same,binding signal,[4],"1.38 fold enrichment (6-mer frequency, TF over GST control)"
same,binding signal,[5],"1.46 fold enrichment (6-mer frequency, TF over GST control)"
same,binding signal,[6],"1.5 fold enrichment (6-mer frequency, TF over GST control)"
same,binding signal,[7],"1.39 fold enrichment (6-mer frequency, TF over GST control)"
same,binding signal,[8],"1.47 fold enrichment (6-mer frequency, TF over GST control)"
same,binding signal,[9],"1.4 fold enrichment (6-mer frequency, TF over GST control)"
same,binding signal,[10],"1.48 fold enrichment (6-mer frequency, TF over GST control)"
same,binding signal,[11],"1.43 fold enrichment (6-mer frequency, TF over GST control)"
same,binding signal,[12],"1.18 fold enrichment (6-mer frequency, TF over GST control)"
same,binding signal,[13],"1.32 fold enrichment (6-mer frequency, TF over GST control)"
same,binding signal,[14],"1.37 fold enrichment (6-mer frequency, TF over GST control)"
same,binding signal,[15],"1.23 fold enrichment (6-mer frequency, TF over GST control)"
same,binding signal,[16],"1.4 fold enrichment (6-mer frequency, TF over GST control)"
same,binding signal,[17],"1.36 fold enrichment (6-mer frequency, TF over GST control)"
same,binding signal,[18],"1.11 fold enrichment (6-mer frequency, TF over GST control)"
same,binding signal,[19],"1.27 fold enrichment (6-mer frequency, TF over GST control)"
